This is an account of results in PubChem BioAssay AID1861 (The Scripps Research Institute Molecular Screening Center, 2009).

In all, about 290,000 compounds went through this assay and about 3,100 (1.1%) were called active. Shown is part of a subset that was picked to be rich in actives. Values without a mark were called inactive. Rule as the data show it: active = inhibition above about 16% (passing the limit was not always enough); inactive = the rest.

The target of this test is Neuropeptides B/W receptor type 1 (Homo sapiens) (UniProt P48145). The experiment in a line: GPR7 receptor antagonists, primary screen, cell-based, fluorescence, single concentration (AID 1861).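 Also: cells stimulated with the agonist NPW; 0% = agonist with vehicle and 100% = vehicle without agonist.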 Particulars: GPR7-expressing cells, fluorescence antagonist assay; at 4.4 µM; hits give high values.
Neuropeptides B/W receptor type 1 (Homo sapiens), sequence (P48145 whole entry, looked up): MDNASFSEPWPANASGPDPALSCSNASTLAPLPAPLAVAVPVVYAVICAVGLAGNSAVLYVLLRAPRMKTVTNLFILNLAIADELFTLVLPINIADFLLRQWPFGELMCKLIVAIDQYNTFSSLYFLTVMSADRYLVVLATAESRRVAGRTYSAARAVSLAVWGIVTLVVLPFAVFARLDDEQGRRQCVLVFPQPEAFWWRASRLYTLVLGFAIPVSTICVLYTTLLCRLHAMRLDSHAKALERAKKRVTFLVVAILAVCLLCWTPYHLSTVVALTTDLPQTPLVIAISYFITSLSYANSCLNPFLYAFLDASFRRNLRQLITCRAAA
Turning to `Cc1ccc(S(=O)(=O)NCC2CCC(C(=O)N3CCOCC3)CC2)cc1` (stereo unspecified), the inhibition was -4.78%.

As to `CN(C)CCNC(CC(=O)Nc1ccc(Cl)c(Cl)c1)C(=O)O` (stereo unspecified), the inhibition is -6.94%.

Consider `C=CCSc1nnc(NC(=O)c2ccc(NC(C)=O)cc2)s1`, for which the inhibition was -10.1%.

With `CCN(CC)CCOCCOc1ccc(Cl)c2ccccc12`, the inhibition is 27.1% (active).

Take `O=C1c2ccccc2C(Nc2ccc3c(c2)OCCO3)N1Cc1ccco1` (stereo unspecified): the inhibition was 17.6% (active).

On to `COc1ccc(NS(=O)(=O)c2ccc(NC(=O)c3ccc(N(C)S(C)(=O)=O)cc3)cc2)cc1`, for which the inhibition is 22.9% (active).

With `Cc1cccc(C2C3=C(CCCC3=O)N=C3c4ccccc4C(=O)C32)c1` (stereo unspecified), the inhibition is -14.3%.

For the compound `Cc1ccc(S(=O)(=O)N2CCN(c3ccccc3)CC2)cc1C`, the inhibition is 0.58%.

As for `Cc1ccc2[nH]cc(CCNC(=O)C3CCCCC3)c2c1`, the inhibition was -3.83%.

Take `Cc1ccc(C(=O)OCC(=O)NCc2ccc3c(c2)OCO3)s1`: the inhibition is -1.76%.

With `CC(=O)N1c2ccc(S(=O)(=O)N3CCC(C(=O)NCc4ccc(F)cc4)CC3)cc2CC1C` (stereo unspecified), the inhibition was -4.2%.

Regarding `CCOC(=O)c1cnc2ccc(F)cc2c1Nc1ccc2c(c1)OCCO2`, the inhibition is -2.1%.

With `O=C(NCC(=O)N(c1ccccc1)C(C(=O)NCC1CCCO1)c1ccccc1)c1cccs1` (stereo unspecified), the inhibition is -0.97%.

On to `CS(=O)(=O)c1ccc(-c2nnn(CC(=O)Nc3ccc4c(c3)OCCO4)n2)cc1`, for which the inhibition is 11.6%.

As for `O=C(COC(=O)c1ccc(F)cc1)NCCCc1ccccc1`, the inhibition is 12.2%.

`Cc1ccccc1C(=O)OC1OC(=O)C(Cl)=C1Nc1ccccc1` (stereo unspecified): the inhibition was 0.02%.

With `COc1ccc(-c2nnc3n2CCCCC3)cc1`, the inhibition is 1.65%.

For the compound `COc1ccc(CCNS(=O)(=O)c2cc3c(cc2C)NC(=O)CO3)cc1OC`, the inhibition was -11.3%.

For the compound `COc1ccc(NC(=O)/C(Cl)=C(/Cl)S(=O)Cc2ccc(C)cc2)cn1` (stereo unspecified), the inhibition is 57.6% (active).

As to `CCC1CCCCN1C(=S)Nc1ccc(S(=O)(=O)Nc2ncccn2)cc1` (stereo unspecified), the inhibition was -0.2%.

For `COc1ccc(CS(=O)/C(Cl)=C(/Cl)C(=O)Nc2ccc(OC)nc2)cc1` (stereo unspecified), the inhibition was 24.2% (active).

In the case of `O=C(CSCc1ccc([N+](=O)[O-])cc1)NCCSCc1ccccc1`, the inhibition is 44.7% (active).

Regarding `Cc1ccc(F)cc1NC(=O)c1ccc2c(c1)OCO2`, the inhibition was -15.9%.

Consider `CCOC(=O)C1CCN(C(=O)CN2C(=O)c3cccnc3Oc3ccc(C)cc32)CC1`, for which the inhibition was -8.59%.

For `COc1ccc(N(CC(=O)NCCSCc2cccc(Cl)c2)S(C)(=O)=O)cc1`, the inhibition was -4.13%.

With `CN(C)CCNc1ccc(-c2n[nH]c(=O)c3ccccc23)cc1[N+](=O)[O-]`, the inhibition is -19.5%.

`O=C(CCSc1ccccc1)N1CCN(c2ccccc2F)CC1`: the inhibition is 1.08%.

Take `CCCc1ccc(OCC(O)CN2CCN(C(=O)OCC)CC2)cc1` (stereo unspecified): the inhibition is -0.9%.

For `O=C(Nc1ccncc1)c1ccc(Cl)c([N+](=O)[O-])c1`, the inhibition was 1.68%.

Regarding `Cc1ccc(NC(=O)CN2CCC3(O)CCCCC3C2c2ccc3c(c2)OCO3)c(C)c1` (stereo unspecified), the inhibition was 21.5% (active).

`Cc1ccccc1NC(=O)CCNS(=O)(=O)c1ccc2[nH]c(=O)oc2c1`: the inhibition was -12.7%.

Turning to `COc1cccc(CNS(=O)(=O)c2csc(C(N)=O)c2)c1`, the inhibition is -3.2%.

Turning to `CCc1ccc(NC(=O)Cn2nnc(C(=O)NCc3ccc(OC)cc3)c2N)cc1`, the inhibition was -9.93%.

As for `COC(=O)c1ccc(NC(=O)c2ccccc2NS(=O)(=O)c2ccccc2)cc1`, the inhibition is 17.3%.

With `COc1cccc(CNC(=O)C2CCCN(c3ncnc4c3nc3n4CCCCC3)C2)c1` (stereo unspecified), the inhibition is 6.2%.

In the case of `Cc1ccc(N(Cc2ccccc2O)C(=O)c2ccccc2F)cc1`, the inhibition was -15.3%.

On to `CN(c1ccccc1)S(=O)(=O)c1ccc(NC(=O)COc2ccccc2)cc1`, for which the inhibition was 1.02%.

On to `O=C(Nc1ccc(-c2ccc3nncn3n2)cc1)C1CCCCC1`, for which the inhibition was -11.2%.

For `Cc1ccc(CS(=O)(=O)c2ncc(Cl)c(C(=O)Nc3nnc(C)s3)n2)cc1`, the inhibition is -20.2%.

For `O=C(NCc1ccco1)c1nc(-c2ccccc2)n(-c2ccccc2)n1`, the inhibition is 20.5% (active).

Regarding `Oc1ccccc1N1CCN(c2ncnc3sc(-c4ccccc4)cc23)CC1`, the inhibition is -12.8%.

Take `CCCCN(CC)C(=O)c1ccc2c(c1)OCO2`: the inhibition is 11.2%.

Regarding `CN(C(=O)c1cccc(OC2CCN(S(=O)(=O)N(C)C)CC2)c1)C1CCOC1` (stereo unspecified), the inhibition is -0.89%.

As to `Cc1ccc(NC(=O)CN2C(=O)NC(C)(c3ccc(Cl)cc3)C2=O)c(Br)c1` (stereo unspecified), the inhibition was 22.3% (active).

As to `COc1ccc(CN(C)C(=O)Cc2ccsc2)c(OC)c1OC`, the inhibition is 8.02%.

For the compound `Cc1ccc(O)c(NC(=O)COc2cc(C)ccc2C)c1`, the inhibition is 10.6%.

Consider `CC(=O)N1CCN(c2ccccc2NC(=S)NC(=O)c2cc3ccccc3o2)CC1`, for which the inhibition was -12.1%.

Consider `COc1ccc(NC(=O)CSCc2ccc([N+](=O)[O-])cc2)cc1OC`, for which the inhibition was -12%.

With `COc1cc(OC)c(-n2c(C)cc(C=O)c2C)cc1Cl`, the inhibition is -3.29%.

Take `O=C(OC1CCOC1=O)c1ccc(-c2nc3ccccc3s2)s1` (stereo unspecified): the inhibition is 13.3% (active).

In the case of `O=S(=O)(Nc1ccccn1)c1ccc(Oc2ccccc2)cc1`, the inhibition was -3.88%.

Consider `CN(C)CCCN(C(=O)c1ccc(S(=O)(=O)N2CCCCCC2)cc1)c1nc2ccc(Br)cc2s1`, for which the inhibition was 28.6% (active).

Regarding `COc1ccc(C(=O)NC2CCN(C(=O)Nc3ccc(F)cc3)CC2)cc1`, the inhibition is -10.4%.

With `COc1ccccc1CC(=O)NCCc1c[nH]c2ccccc12`, the inhibition is -0.98%.

Consider `COc1ccc(C2CC(=O)NC(=O)C2)cc1`, for which the inhibition was 23%.

As for `CCOc1ccc(C(=O)NC(=S)Nc2ccc(N3CCOCC3)c(Cl)c2)cc1[N+](=O)[O-]`, the inhibition was 21% (active).

Regarding `CS(=O)(=O)N(CC(O)Cn1c2ccccc2c2ccccc21)c1cccc2ccccc12` (stereo unspecified), the inhibition is 29% (active).

Consider `COc1ccc(C2Nc3ccccc3C(=O)N2c2ccc(F)cc2)cc1Cn1nnc2ccccc21` (stereo unspecified), for which the inhibition was -1.83%.

As to `OC(CNCc1ccc2c(c1)OCO2)COc1ccccc1` (stereo unspecified), the inhibition is -0.63%.

As to `CC(C)OCCCNc1ncnc2c1[nH]c1ccc(F)cc12`, the inhibition was 26.6% (active).

`COc1ccc(S(=O)(=O)Nc2cccnc2)c(Cl)c1Cl`: the inhibition is 4.69%.

With `O=C(NCc1ccco1)C(c1ccncc1)N(C(=O)Cn1nnc2ccccc21)c1ccccc1` (stereo unspecified), the inhibition was -15.7%.

Consider `COC(=O)c1ccc(CN2CCCC(C(=O)Nc3cccc(-n4cnnn4)c3)C2)cc1` (stereo unspecified), for which the inhibition was -3.8%.

For the compound `COc1cccc(N(CC(=O)Nc2cccc(N(C)S(C)(=O)=O)c2)S(C)(=O)=O)c1`, the inhibition was -7.36%.

As for `Cn1c(Nc2ccccc2)cc(=O)n(C)c1=O`, the inhibition was 19.8%.

As for `CC1C=CCC2C(=O)N(c3cccc(C(=O)N4CCCCCC4)c3)C(=O)C12` (stereo unspecified), the inhibition is 3.08%.

As for `COc1cc(NC(=O)c2ccccc2NS(=O)(=O)c2ccc(Cl)s2)cc(OC)c1`, the inhibition was 26.7% (active).

For the compound `CCCCOC(=O)Cn1c(=N)n(CCN(CC)CC)c2ccccc21`, the inhibition was 2.44%.

With `Cc1nc(C)c(C(=O)Nc2cccc(C)c2C)o1`, the inhibition was 1.66%.

In the case of `CCN1C(=NCc2ccc(OC)cc2)N[C@@H](CCc2ccccc2)[C@H](C(=O)NCc2ccc(OC)cc2)[C@H]1C`, the inhibition is 14%.

As to `Cc1cnc(CN(C)C(=O)C2CCC(=O)N(CCc3cccc(F)c3)C2)[nH]1` (stereo unspecified), the inhibition is -18.8%.

For `O=C(NCc1cccc(CNC(=O)Nc2cccc(O)c2)c1)Nc1cccc(O)c1`, the inhibition is -9.18%.

On to `COc1cc(C(C(=O)NC2CCCC2)N(Cc2ccccc2)C(=O)c2snc(C(N)=O)c2N)ccc1O` (stereo unspecified), for which the inhibition was -10.6%.

On to `COc1ccc(S(=O)(=O)N2CCCCC2)cc1Br`, for which the inhibition is 20.2% (active).

For the compound `COCCn1cnc2c1c(=O)n(CC(=O)NN)c(=O)n2Cc1ccccc1`, the inhibition is -7.23%.

Turning to `COCCOC1CCN(C(=O)c2ccc(OC)c(OC3CCN(C(C)C)CC3)c2)CC1`, the inhibition is -13.7%.

Take `Cc1ccc(NC(=S)NCCc2ccc(Cl)cc2)c(C)c1`: the inhibition was -19.2%.

In the case of `Cc1cc(Cl)ccc1OCCCC(=O)Nc1cccc(-n2cnnn2)c1`, the inhibition was 37.4% (active).

As to `O=C(COc1ccc(S(=O)(=O)NCc2ccccc2)cc1)N1CCOCC1`, the inhibition is 4.86%.

As for `Clc1ccc(N/N=C/c2cccs2)nn1`, the inhibition was -9.79%.

Regarding `CC(=O)N(CCCN(C)C)c1nc2ccc(C)cc2s1`, the inhibition was -10.8%.

For the compound `COc1ccccc1OCCOc1ccc(/C=C2\C(=N)N3N=C(C)SC3=NC2=O)cc1`, the inhibition was 21%.

Turning to `COc1cc(-c2nn3c(-c4cccc(C)c4)nnc3s2)cc(OC)c1OC`, the inhibition was 12.2%.

As to `N=C1C(c2nc3ccccc3s2)=C(O)CN1NC(=O)c1ccc([N+](=O)[O-])cc1`, the inhibition was 2.09%.

`CCC1C(=O)NCCN1C(=O)c1ccc2nc(Cc3ccc(OC)cc3)oc2c1` (stereo unspecified): the inhibition was 10.3%.

With `CC(CCc1ccccc1)NC(=O)COC(=O)c1ccc(F)cc1` (stereo unspecified), the inhibition is -18.2%.

On to `CC1=C(C(=O)OC(C)(C)C)C(c2ccc(Br)cc2)NC(=O)N1CCCC(=O)O` (stereo unspecified), for which the inhibition is -5.35%.

In the case of `OC(COc1ccc(Br)cc1)CN1CCCC1` (stereo unspecified), the inhibition is -9.13%.

Take `Cn1c(=O)c([N+](=O)[O-])c(Oc2ccccc2)c2ccccc21`: the inhibition is 101% (active).

Turning to `CN1C/C(=C/c2cccs2)C(=O)/C(=C\c2cccs2)C1`, the inhibition was -7.39%.

Turning to `C[C@H](NC(=O)C1CC(=O)N(c2ccc3c(c2)OCO3)C1)C(=O)NCc1ccco1` (stereo partly specified), the inhibition is 1.22%.

In the case of `CC(=O)NCCC(=O)Nc1nc(-c2ccc3c(c2)OCCO3)cs1`, the inhibition was 21.3%.

Consider `CCn1cc(C(=O)NCCC(=O)NCCO)c(=O)c2cc3c(cc21)OCO3`, for which the inhibition is -13.5%.

For `CCOC(=O)Cn1c(CN(Cc2ccccc2)Cc2ccccc2)nc2c1c(=O)[nH]c(=O)n2C`, the inhibition was -9.45%.

Take `CCNC(=S)N(CCN(CC)CC)Cc1cc2cc3c(cc2[nH]c1=O)OCCO3`: the inhibition is -10.2%.

As to `COc1ccc(-n2c(C)cc(C(=O)COC(=O)c3cc(OC)c(OC)cc3NC(=O)c3cccs3)c2C)cc1`, the inhibition is 27.1% (active).

By inhibition is commonly meant the relative decrease from the control value, in per cent.
